Measured values: ChEMBL document CHEMBL1961873, “Compounds: GSK PKIS; Assays: Nanosyn kinase panel” (2012)

These compounds were tested against T1, Tyrosine-protein kinase Mer (Homo sapiens) (UniProt Q12866). Settings: at 0.1 µM.
T1 sequence (whole entry): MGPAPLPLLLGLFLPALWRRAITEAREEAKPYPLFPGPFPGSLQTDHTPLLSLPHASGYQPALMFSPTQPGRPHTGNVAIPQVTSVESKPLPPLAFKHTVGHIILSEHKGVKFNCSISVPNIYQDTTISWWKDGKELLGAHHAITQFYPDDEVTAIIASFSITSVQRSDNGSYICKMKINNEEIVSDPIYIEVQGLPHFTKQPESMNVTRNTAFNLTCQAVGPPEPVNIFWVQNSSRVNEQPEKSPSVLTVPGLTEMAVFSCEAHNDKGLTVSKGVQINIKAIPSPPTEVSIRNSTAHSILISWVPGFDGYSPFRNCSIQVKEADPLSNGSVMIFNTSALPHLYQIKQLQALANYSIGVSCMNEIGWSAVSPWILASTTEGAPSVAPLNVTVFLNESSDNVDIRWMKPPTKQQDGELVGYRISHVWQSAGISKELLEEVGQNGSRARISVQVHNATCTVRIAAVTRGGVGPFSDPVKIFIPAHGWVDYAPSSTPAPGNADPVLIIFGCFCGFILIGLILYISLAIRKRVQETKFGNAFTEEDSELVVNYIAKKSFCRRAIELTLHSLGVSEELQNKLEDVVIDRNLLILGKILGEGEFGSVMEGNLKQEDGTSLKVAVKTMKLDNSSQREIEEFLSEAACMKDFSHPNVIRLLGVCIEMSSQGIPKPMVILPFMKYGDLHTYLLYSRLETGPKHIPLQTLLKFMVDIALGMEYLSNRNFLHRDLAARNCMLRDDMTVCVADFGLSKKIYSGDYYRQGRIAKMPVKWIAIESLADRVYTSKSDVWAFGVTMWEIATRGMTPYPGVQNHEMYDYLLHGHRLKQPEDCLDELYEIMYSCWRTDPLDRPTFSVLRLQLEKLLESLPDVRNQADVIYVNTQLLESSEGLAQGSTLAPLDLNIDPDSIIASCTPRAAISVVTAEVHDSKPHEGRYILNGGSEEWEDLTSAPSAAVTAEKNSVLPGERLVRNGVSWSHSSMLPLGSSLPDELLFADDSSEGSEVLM

SMILES | inhibition [%]
COc1cccc(-n2ncc3c(N/N=C/c4ccc(C)cc4)ncnc32)c1 | 2.65
COc1cc2ncnc(Nc3ccc4c(cnn4Cc4ccccc4)c3)c2cc1OC | 7
Cc1ccc(NC(=O)CC2CC2)cc1-c1ccc(C(=O)NCC2CC2)cc1 | 0.96
COc1ccc2ncnc(Nc3ccc(OCc4ccccc4)cc3)c2c1 | 2.16
Nc1nccc(-c2c(-c3ccc(F)cc3)ncn2CCCN2CCOCC2)n1 | 0.72
CN(C)C(=O)O[C@@H]1CN[C@@H](C#Cc2cc3ncnc(Nc4ccc(OCc5cccc(F)c5)c(Cl)c4)c3s2)C1 | -0.95
Cc1cc(O)cc(C)c1/C=C/c1cncc(C(=O)N(C)C)c1 | 1.7
Cc1cc(-c2ccccn2)cc(C)c1/C=C/c1cncc(-c2nn[nH]n2)c1 | -0.39
CN(C)C(=O)O[C@H]1CN[C@H](C#Cc2cc3ncnc(Nc4ccc(OCc5cccc(F)c5)c(Cl)c4)c3s2)C1 | 0.43
Oc1cccc(-c2nc(-c3ccccc3)[nH]c2-c2ccncc2)c1 | 1.35
c1ccc(Cc2nc3ccc(Nc4ncnc5ccccc45)cc3[nH]2)cc1 | 0.72
CCn1c(-c2nonc2N)nc2ccc(F)cc21 | 1.51
Cc1ccc2c(-c3ccnc(Nc4ccc5c(c4)OCCO5)n3)c(-c3ccc(C(F)(F)F)cc3)nn2n1 | -0.17
N#Cc1c(NC(=O)c2ccccc2F)sc2c1CCCC2 | -1.5
CCOc1nccc2c1nc(-c1nonc1N)n2CC | 3.54
Nc1ccc(C#Cc2cncnc2Nc2ccc(OCc3cccc(F)c3)c(Cl)c2)cc1 | 1.5
Cc1nc(-c2ccccc2)n2nc(NCCCN3CCOCC3)ncc12 | 4.66

SMILES | inhibition [%]
CN(c1ccc(NC(=O)Nc2ccc(OC(F)(F)F)cc2)cc1)c1ccnc(Nc2cccc(S(N)(=O)=O)c2)n1 | 5.5
COc1ccc(-c2nn3ncccc3c2-c2ccnc(Nc3cccc(C(F)(F)F)c3)n2)cc1 | 1.45
COC(=O)c1ccc2c(c1)C(=Cc1cc(Br)c(O)c(Br)c1)C(=O)N2 | 1.09
Cc1ccc2c(-c3ccnc(Nc4cccc(C(F)(F)F)c4)n3)c(-c3ccccc3)nn2n1 | 4.49
NS(=O)(=O)c1ccc(Nc2cc(-c3cccc(O)c3)n[nH]2)cc1 | 0.91
COc1cc(/C=N/Nc2ncnc3c2cnn3C(C)C)ccc1O | 3.4
Cc1ccc2c(c1)/C(=N/Nc1ccc(S(N)(=O)=O)cc1)C(=O)N2 | -1.4
OCc1ccc(-c2nc(-c3ccccn3)c(-c3ccc4c(c3)OCO4)[nH]2)cc1 | 0.75
CC(C)c1ccc(Nc2nccc(-c3cnn4ncccc34)n2)cc1 | 1.42
O=S(=O)(CCOCc1ccc(-c2ccc3ncnc(Nc4ccc(OCc5cccc(F)c5)c(Cl)c4)c3c2)o1)c1ccccc1 | -1.18
O=C1Nc2ccccc2/C1=C/Nc1ccc2[nH]c(=O)[nH]c2c1 | 1.74
CCCN1CCCC(c2ccc(Nc3nc(Nc4cc(F)ccc4C(N)=O)c4cc[nH]c4n3)c(OC)c2)C1 (stereo unspecified) | 3.05
CN(C)c1cc2c(Nc3ccc4c(cnn4Cc4ccccc4)c3)ncnc2cn1 | 6.16
CCS(=O)(=O)c1ccc(OC)c(Nc2nccc(N(C)c3ccc4c(C)n[nH]c4c3)n2)c1 | -1.04
CCn1c(-c2nonc2N)nc2c(C#CC(C)(C)O)nc(OCCNC)cc21 | 2.03
COc1cc(Nc2nccc(-c3cnn4ncccc34)n2)cc(OC)c1 | 1.07

Each compound was assayed against T1, Tyrosine-protein kinase Mer (Homo sapiens). Settings: at 1 µM.

SMILES | inhibition [%]
COc1cccc(-n2ncc3c(N/N=C/c4ccc(C)cc4)ncnc32)c1 | 4.53
COc1cc2ncnc(Nc3ccc4c(cnn4Cc4ccccc4)c3)c2cc1OC | 45.5
Cc1ccc(NC(=O)CC2CC2)cc1-c1ccc(C(=O)NCC2CC2)cc1 | 1.85
COc1ccc2ncnc(Nc3ccc(OCc4ccccc4)cc3)c2c1 | 12.9
Nc1nccc(-c2c(-c3ccc(F)cc3)ncn2CCCN2CCOCC2)n1 | 2.2
CN(C)C(=O)O[C@@H]1CN[C@@H](C#Cc2cc3ncnc(Nc4ccc(OCc5cccc(F)c5)c(Cl)c4)c3s2)C1 | 2.89
Cc1cc(O)cc(C)c1/C=C/c1cncc(C(=O)N(C)C)c1 | 8.23
Cc1cc(-c2ccccn2)cc(C)c1/C=C/c1cncc(-c2nn[nH]n2)c1 | 3.73
CN(C)C(=O)O[C@H]1CN[C@H](C#Cc2cc3ncnc(Nc4ccc(OCc5cccc(F)c5)c(Cl)c4)c3s2)C1 | 3.05
Oc1cccc(-c2nc(-c3ccccc3)[nH]c2-c2ccncc2)c1 | 6.42
c1ccc(Cc2nc3ccc(Nc4ncnc5ccccc45)cc3[nH]2)cc1 | 1.74
CCn1c(-c2nonc2N)nc2ccc(F)cc21 | 3.19
Cc1ccc2c(-c3ccnc(Nc4ccc5c(c4)OCCO5)n3)c(-c3ccc(C(F)(F)F)cc3)nn2n1 | 0.27
N#Cc1c(NC(=O)c2ccccc2F)sc2c1CCCC2 | 0.64
CCOc1nccc2c1nc(-c1nonc1N)n2CC | 6.08
Nc1ccc(C#Cc2cncnc2Nc2ccc(OCc3cccc(F)c3)c(Cl)c2)cc1 | 2.05
Cc1nc(-c2ccccc2)n2nc(NCCCN3CCOCC3)ncc12 | 5.5

SMILES | inhibition [%]
CN(c1ccc(NC(=O)Nc2ccc(OC(F)(F)F)cc2)cc1)c1ccnc(Nc2cccc(S(N)(=O)=O)c2)n1 | 49.2
COc1ccc(-c2nn3ncccc3c2-c2ccnc(Nc3cccc(C(F)(F)F)c3)n2)cc1 | 3.23
COC(=O)c1ccc2c(c1)C(=Cc1cc(Br)c(O)c(Br)c1)C(=O)N2 | 2.17
Cc1ccc2c(-c3ccnc(Nc4cccc(C(F)(F)F)c4)n3)c(-c3ccccc3)nn2n1 | 20
NS(=O)(=O)c1ccc(Nc2cc(-c3cccc(O)c3)n[nH]2)cc1 | 6.51
COc1cc(/C=N/Nc2ncnc3c2cnn3C(C)C)ccc1O | 20.7
Cc1ccc2c(c1)/C(=N/Nc1ccc(S(N)(=O)=O)cc1)C(=O)N2 | 1.27
OCc1ccc(-c2nc(-c3ccccn3)c(-c3ccc4c(c3)OCO4)[nH]2)cc1 | 1.08
CC(C)c1ccc(Nc2nccc(-c3cnn4ncccc34)n2)cc1 | 7.98
O=S(=O)(CCOCc1ccc(-c2ccc3ncnc(Nc4ccc(OCc5cccc(F)c5)c(Cl)c4)c3c2)o1)c1ccccc1 | 6.22
O=C1Nc2ccccc2/C1=C/Nc1ccc2[nH]c(=O)[nH]c2c1 | 7.93
CCCN1CCCC(c2ccc(Nc3nc(Nc4cc(F)ccc4C(N)=O)c4cc[nH]c4n3)c(OC)c2)C1 (stereo unspecified) | 14.1
CN(C)c1cc2c(Nc3ccc4c(cnn4Cc4ccccc4)c3)ncnc2cn1 | 40.9
CCS(=O)(=O)c1ccc(OC)c(Nc2nccc(N(C)c3ccc4c(C)n[nH]c4c3)n2)c1 | 1.84
CCn1c(-c2nonc2N)nc2c(C#CC(C)(C)O)nc(OCCNC)cc21 | 2.24
COc1cc(Nc2nccc(-c3cnn4ncccc34)n2)cc(OC)c1 | 16.6
